Test results taken from PubChem BioAssay AID720582 (The Scripps Research Institute Molecular Screening Center, 2013).
Among all 370,000 compounds or so, about 2,300 (0.62%) were called active. For the sample, actives were picked, then their nearest neighbours and some compounds at random. Unmarked numbers belong to inactive results.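 The calls were made as follows: active = inhibition above a per-campaign cutoff equal to the mean of compounds falling between control-based bounds plus 3 SD (cut at about 20% in these data); inactive = the rest.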

These compounds were tested against Disintegrin and metalloproteinase domain-containing protein 10 (Homo sapiens) (UniProt O14672) (assay: human ADAM10 inhibitors, primary screen, biochemical, QFRET, HTS (AID 720582;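 also: 0% = DMSO wells while the 100% control is not disclosed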)). Settings: recombinant ADAM10, EDANS/DABCYL FRET peptide cleavage, 3 h; at 7 µM; active compounds read high.
Chain of Disintegrin and metalloproteinase domain-containing protein 10 (Homo sapiens) (O14672 214-748 limits assumed): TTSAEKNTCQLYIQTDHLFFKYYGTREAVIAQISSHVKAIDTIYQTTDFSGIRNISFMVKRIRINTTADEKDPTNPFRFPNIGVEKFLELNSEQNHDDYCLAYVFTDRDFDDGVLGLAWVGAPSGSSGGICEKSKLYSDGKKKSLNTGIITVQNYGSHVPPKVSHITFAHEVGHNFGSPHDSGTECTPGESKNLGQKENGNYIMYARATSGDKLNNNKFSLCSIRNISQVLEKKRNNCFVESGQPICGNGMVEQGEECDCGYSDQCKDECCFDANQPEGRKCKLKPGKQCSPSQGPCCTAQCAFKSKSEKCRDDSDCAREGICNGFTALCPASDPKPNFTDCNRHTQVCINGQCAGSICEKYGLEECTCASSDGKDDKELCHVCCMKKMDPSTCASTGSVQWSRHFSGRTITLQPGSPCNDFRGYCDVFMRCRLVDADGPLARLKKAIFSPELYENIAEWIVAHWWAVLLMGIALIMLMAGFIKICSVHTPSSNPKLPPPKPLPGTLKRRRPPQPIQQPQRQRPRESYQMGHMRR

Row | SMILES | inhibition
1 | CC(C)C(=O)Nc1cccc(NC(=S)NC(=O)C(c2ccccc2)c2ccccc2)c1 | 21.2% (active)
2 | C=CC[C@@H](CC(=O)N[C@H](CO)Cc1ccccc1)C(=O)N[C@@H](COC(=O)[C@@H](CC=C)Cc1ccc(F)cc1)Cc1c[nH]c2ccccc12 | 0.04%
3 | CCOC(=O)[C@]12CCCC3=C1N(CCC3)C(=O)[C@@H](CC(=O)NCC13CC4CC(CC(C4)C1)C3)C2 | 3.03%
4 | COc1ccc(-n2c(COc3ccc(C)cc3)nnc2SCC(=O)Nc2ccc(Oc3ccccc3)cc2)cc1 | -2.63%
5 | CCCCCc1c(-c2cccc(Br)c2)ncn1CCc1ccccc1OC | -0.06%
6 | C[C@@H]1ON(C)[C@H]2C[C@H]3c4[nH]c5cccc(-c6ccc7c(c6)OCO7)c5c4CCN3C[C@@H]12 | -72.8%
7 | CC(C)(C)OC(=O)N1CCC(NC(=O)c2[nH]cnc2C(=O)N[C@@H](Cc2ccccc2)C(=O)OCc2ccccc2)CC1 | 26.5% (active)
8 | Cc1cccc(C(=O)Nc2c(-c3ccc(F)cc3)nc3ncccn23)c1 | -329%
9 | O=S(=O)(c1ccccc1)N(Cc1cccc(F)c1)c1ccccc1 | 22.7% (active)
10 | NC(=O)c1ccccc1N(Cc1ccccc1)S(=O)(=O)c1ccccc1 | 14.4%
11 | C=CCN1C(=O)[C@H](CC(=O)NCCCN2CCCC2=O)[C@@]2(C(=O)OCC)CCCC=C12 | -5.84%
12 | COC(=O)C1CN(CCc2ccccc2)CCS(=O)(=O)N1Cc1cccc(Cl)c1 (stereo not given) | 2.53%
13 | CNC(=O)c1[nH]cnc1C(=O)N[C@@H](CC(C)C)C(=O)OC(C)(C)C | 1.72%
14 | CC(C)CNc1cccc2c1S(=O)(=O)N(Cc1cn(Cc3ccc(Cl)cc3)nn1)Cc1ccccc1O2 | -29.6%
15 | O=C(CCCCCN1C(=O)C2C3C=CC(C3)C2C1=O)Nc1ccccn1 (stereo not given) | 2.11%
16 | Cc1csc(NC(=S)Nc2cccc(Cl)c2)n1 | 23.1% (active)
17 | COCCCNC(=O)C[C@H]1C[C@@]2(C(=O)OC)C(=C[C@H](C(C)(C)C)O[C@@H]2C)N(Cc2ccc(Cl)cc2Cl)C1=O | 8.61%
18 | O=S(=O)(c1ccccc1)c1nc(-c2ccccc2F)oc1NCc1cccnc1 | 12.6%
19 | COc1cccc(CC2(CO)CCCN(Cc3ccc(OC(F)F)cc3)C2)c1 (stereo not given) | 19.9% (active)
20 | COC(=O)[C@]12C[C@H](CC(=O)NCc3ccccc3)C(=O)N(CCC3=CCCCC3)C1=C[C@H](C(C)C)O[C@@H]2C1CC1 | 15.1%
21 | COc1ccc(CCNC(=O)CSc2nc3c([nH]2)c(=O)n(C)c(=O)n3C)cc1 | -8.76%
22 | CCCCCc1c(-c2ccc(OC)c(OC)c2)ncn1CCc1ccccc1OC | 22.3% (active)
23 | NS(=O)(=O)c1ccc(CCNC(=O)c2ccc(Cl)cc2[N+](=O)[O-])cc1 | -0.8%
24 | CN(C)S(=O)(=O)c1cccc(NC(=O)COC(=O)C2(c3ccccc3F)CCCC2)c1 | 27.6% (active)
25 | CCCCc1c(-c2ccc(Cl)cc2)ncn1CCc1ccccc1OC | -7.93%
26 | Cc1ccc(CN2CCCCC(NC(=O)C3CCCCC3)C2=O)cc1 (stereo not given) | -0.65%
27 | COc1cc(COCC(O)CN2CCN(Cc3ccc4c(c3)OCO4)CC2)cc(OC)c1OC (stereo not given) | -2.3%

Row | SMILES | inhibition
28 | c1ccc(C2CNCc3c2ccc2ccccc32)cc1 (stereo not given) | -2.76%
29 | CC(=O)Nc1ccc(C(=O)Nc2cccc(S(=O)(=O)NC3=NCCC3)c2)cc1 | -1.25%
30 | COc1ccccc1OCCOc1ccc(/C=C2\C(=N)N3N=C(C)SC3=NC2=O)cc1 | -72.1%
31 | CC(N=Cc1nc(-c2ccccc2)oc1O)c1ccccc1 (stereo not given) | 21% (active)
32 | CC1CCCC(C)N1C(=O)CN1CCN(c2nc(-c3ccc(F)cc3)cs2)CC1 (stereo not given) | 1.47%
33 | O=C(C1CCCN1S(=O)(=O)c1ccccc1)N1CCc2ccccc2C1 (stereo not given) | 5.1%
34 | CC(C)(C)OC(=O)CNC(=O)c1[nH]cnc1C(=O)N[C@@H](Cc1ccccc1)C(=O)OCc1ccccc1 | 27% (active)
35 | Cc1ccc(C)c(NC(=O)CCS(=O)(=O)c2ccccc2)c1 | -11.5%
36 | COc1cccc(NC(=O)CN2CCN(c3nc(-c4cccc(OC)c4)cs3)CC2)c1 | 21.4% (active)
37 | O=C(NC(Cc1c[nH]c2ccccc12)C(=O)N/N=C/c1ccc(Br)cc1)c1cccs1 (stereo not given) | 28.1% (active)
38 | COc1ccc(Cl)cc1NC(=O)c1cccc(N2C(=O)C3CC=CCC3C2=O)c1 (stereo not given) | 3.57%
39 | O=C(Nc1cccc(S(=O)(=O)Nc2ccc(Cl)cc2)c1)c1ccc2c(c1)OCCO2 | 20.5% (active)
40 | CCCC(O)(CCC)C(=O)NN(C(=O)CCl)c1cccc(C)c1 | -8.56%
41 | COc1ccc(CN(CCN2CCOCC2)C(=O)c2ccc(C)cc2)cc1OC | -9.63%
42 | CSCCC1NC2(C(=O)Nc3ccc(Cl)cc32)[C@@H]2C(=O)N(C3CCCC3)C(=O)[C@H]12 (stereo not given in full) | 11.7%
43 | CC(C)Oc1ccc(CC(=O)NNC(=S)Nc2ccc(Br)cc2)cc1 | 23.5% (active)
44 | O=C(c1ccncc1)N1CC[C@H]2[C@H](CCCN2Cc2ccc(F)cc2)C1 | -25.2%
45 | COc1cccc(CNC(=O)C2CCCN(c3nc4ccccc4o3)C2)c1OC (stereo not given) | 2.5%
46 | COCC(=O)N[C@@H]1C[C@@H]2O[C@@H](CO)CC[C@@H]2O[C@@H]1CCc1ccc(-c2ccccc2)cc1 | 4.87%
47 | CCCCN1CCN(C(=O)c2ccc3c(c2)NC(=O)C(C)(C)O3)CC1 | 2.07%
48 | O=S1(=O)c2ccc(N3CCN(Cc4ccccc4F)CC3)cc2Oc2ccccc2CN1Cc1cn(Cc2ccc(Cl)cc2)nn1 | 7.21%
49 | COC(=O)CC1CCc2cc(C)cc(C(CC(C)C)NC(=O)[C@H](CC(C)C)NC(=O)OCc3ccccc3)c2O1 (stereo not given in full) | -2.1%
50 | Cc1cc(C)n2ncc(C(=O)Nc3ccc4c(c3)OCCO4)c2n1 | -3.85%
51 | COc1ccc(N2CCN(CCNS(=O)(=O)c3ccc(Cl)s3)CC2)cc1 | 0.29%
52 | CC[C@@H](CCC(=O)N(c1ccccc1)c1ccccc1)C1CC1 | -6.31%
53 | Cc1ccc(NC(=O)c2cc(C)nn2-c2ccccc2)c(C)c1 | 1.23%
54 | Cc1cc(C(=O)NNC(=S)NC(C)c2ccccc2)cs1 (stereo not given) | 9.44%

Row | SMILES | inhibition
55 | CCCOc1ccc(Oc2c(Cl)cnn(Cc3cccc4ccccc34)c2=O)cc1 | -13%
56 | CCn1c(=O)n2n(c1=O)[C@@]1(C=C3CCCC[C@H]32)N=C(NC(=O)c2ccccc2)N(Cc2ccccc2)[C@H]1Cc1ccccc1 | 9.57%
57 | C=CCN(Cc1ccc2c(c1)OCO2)C(C#CC1CC1)C(C)(C)C (stereo not given) | -9.94%
58 | O=C(NN1C(=O)C2C3C=CC(C4CC34)C2C1=O)c1ccc(Cl)cc1 (stereo not given) | -2.31%
59 | COc1cccc(CNC(=O)CCC2CCCN(Cc3ccc(OC(F)F)cc3)C2)c1 (stereo not given) | -2.49%
60 | C[C@H](C(=O)N(C)c1ccccc1)[C@@H](O)c1ccc(Cl)cc1 | 2.56%
61 | Cc1ccc(C)c(NC(=S)NNC(=O)c2csc(C)c2)c1 | 24.9% (active)
62 | CCOc1ccc(Br)cc1S(=O)(=O)Nc1cccc(S(=O)(=O)N(CC)CC)c1 | 0.81%
63 | CC(C)(C)c1ccc(S(=O)(=O)NCC2CCN(C(=O)C(=O)c3cc4ccccc4o3)CC2)cc1 | 24.4% (active)
64 | COC(=O)CN1C(C)=Nc2ccc(Br)cc2C1c1ccccc1 (stereo not given) | -0.34%
65 | CCOC(=O)N1CCN(C(=O)C[C@@H]2C(=O)N(CCc3ccc(Cl)cc3)C3=CCCC[C@]32C(=O)OCC)CC1 | 1.06%
66 | Cc1ccc(-c2nc(C3CCCN(S(=O)(=O)c4ccc(Br)s4)C3)no2)cc1 (stereo not given) | -6.94%
67 | Cc1ccc(CSc2nnc(SCC(=O)NN=Cc3cc(Br)ccc3F)s2)cc1 | -6.1%
68 | COc1cc(NC(=O)c2cc(-c3ccc(F)cc3OC(C)C)n[nH]2)cc(OC)c1OC | 9.02%
69 | C=CCN(C)CC#Cc1ccccc1 | -2.28%
70 | Cc1cc(C)cc(NC(=O)N2CCC(N(C)CCC(C)C)CC2)c1 | 3.06%
71 | CC12C(=O)N(c3ccccc3)C(=O)C1C(c1ccccc1)N1CCCN12 (stereo not given) | -2%
72 | Cc1ccc(C)c(NC(=O)c2ccc(OC(=O)c3ccco3)cc2)c1 | 0.79%
73 | C=C(C)COc1ccc(-c2n[nH]c(C)c2-c2ccccc2)c(O)c1 | 23.7% (active)
74 | COC(=O)[C@]12C[C@H](CC(=O)NCc3ccccc3)C(=O)N(CCc3ccc(OC)c(OC)c3)C1=C[C@H](C(C)(C)C)O[C@@H]2C | 10.1%
75 | CCC(C(=O)Nc1ccc(C(C)C)cc1)c1ccccc1 (stereo not given) | 5.96%
76 | COCCCNC(=S)N1CCN(c2nc(-c3cccc(OC)c3)cs2)CC1 | 9.71%
77 | O=C(CCNC(=O)c1ccc([N+](=O)[O-])cc1)Nc1ccccc1N1CCOCC1 | 1.54%
78 | COc1cc(SC)ccc1C(=O)Nc1nc(C)cs1 | -7.24%
79 | C=C(C)C1CC23C(=O)C4(C(=O)c5ccccc5)C[C@@]5(C)CCC(CC2C1(C)C)(C4=O)C35OC (stereo not given in full) | -9.26%
80 | COc1ccc([C@H]2CC(=O)C=C(c3ccc(CO)cc3)C2)cc1 | -0.95%
